# Test results as given in PubChem BioAssay.
# Results filed as inconclusive are left out. Active and inactive are the calls of the source. Unless noted, no stated cut-off is given here; in the data, active means inhibition above about 80%; inactive means the rest.
# Key:
# [1] = viability loss in pontine glioma line – cell-based, SU-DIPG-XVII, MIPE5.0, CellTiter-Glo, qHTS, dose response (AID 1347060; cut-off not given, nearly all actives have AC50 up to about 26 µM;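 on AC50: cells exposed to compound for 48 hours before viability readout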); conditions: CellTiter-Glo ATP luminescence
# [2] = viability loss in pontine glioma line – cell-based, SU-DIPG-XXV, MIPE5.0, CellTiter-Glo, qHTS, dose response (AID 1347065; cut-off not given, nearly all actives have AC50 up to about 26 µM;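 further: cells exposed to compound for 48 hours before ATP readout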); conditions: CellTiter-Glo ATP luminescence
# [3] = JHH-DIPG-1 glioma cell viability, MIPE5.0 library, CellTiter-Glo luminescence, qHTS (AID 1347067; cut-off not given, nearly all actives have AC50 up to about 26 µM;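 further: cells exposed to compound for 48 hours before readout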); conditions: JHH-DIPG-1 glioma viability, CellTiter-Glo ATP luminescence
# [4] = growth inhibition, single agent or in combination, cell-based, chromothripsis tumors, cisplatin or BGB combos (AID 1671449); conditions: LFS_MB_P medulloblastoma cells;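 further: cells exposed for 96 hours; 0% = vehicle DMSO and 100% = killing by high DMSO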
# [5] = growth inhibition, single agent and combos, cell-based, chromothripsis tumors, cisplatin or BGB combos (AID 1671450); conditions: HDN33 neuroblastoma cells, stronger effect = higher value;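 further: cells exposed to compound for four days; 0% = vehicle DMSO and 100% = cell killing by high DMSO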
# [6] = growth inhibition, single agents and combos, ICB984, cell-based, cisplatin or BGB combos, synergistic combos for chromothripsis tumors (AID 1671451; call rule not given here;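 further: cells exposed for 96 hours before readout; 0% = vehicle DMSO and 100% = killing by high DMSO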); conditions: ICB984 medulloblastoma cells, drug combinations, stronger effect = higher value
# [7] = growth inhibition, single agents and combos, LFS_MB_1R, cell-based, cisplatin or BGB combos, synergistic combos for chromothripsis tumors (AID 1671452); conditions: LFS_MB_1R medulloblastoma cells, stronger effect = higher value;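 further: cells exposed for 96 hours before readout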
# [8] = growth inhibition, single agents and combos, HTB85, cell-based, BGB or cisplatin IC20 combos, synergistic combos for chromothripsis tumors (AID 1671453); conditions: HTB85 osteosarcoma cells, drug combinations, stronger effect = higher value;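 further: cells exposed for 96 hours before readout; 0% = vehicle DMSO and 100% = high DMSO killing control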
# [9] = growth inhibition, single agents and combos, CRL2098, cell-based, BGB or cisplatin IC20 combos, synergistic combos for chromothripsis tumors (AID 1671454); conditions: CRL2098 osteosarcoma cells, drug combinations, stronger effect = higher value;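 further: cells exposed for 96 h before readout; 0% = vehicle DMSO and 100% = killing by high DMSO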
# [10] = growth inhibition, single agents and combos, HD-MB03, cell-based, BGB or cisplatin IC20 combos, synergistic combos for chromothripsis tumors (AID 1671455; in the data active means inhibition above about 83%;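 further: 0% = vehicle DMSO and 100% = high DMSO as cytotoxic control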); conditions: HD-MB03 medulloblastoma cells, stronger effect = higher value
# [11] = growth inhibition, single agents and combos, UWB1.289, cell-based, BGB or cisplatin combos, synergistic combos for chromothripsis tumors (AID 1671456); conditions: UWB1.289 ovarian carcinoma cells, stronger effect = higher value;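 further: cells exposed to compound for four days; 0% = vehicle DMSO and 100% = killing by high DMSO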
# [12] = growth inhibition, single agents and combos, LFS_MB_2R, cell-based, cisplatin combos, synergistic combos for chromothripsis tumors (AID 1671457); conditions: LFS_MB_2R medulloblastoma cells, stronger effect = higher value;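 further: cells exposed to compound for four days before readout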
# [13] = growth inhibition, MDA-MB-436, cell-based, BGB or cisplatin combos, synergistic combos for chromothripsis tumors (AID 1671458; call rule not given here;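 further: cells exposed for 96 hours; 0% = vehicle DMSO and 100% = killing by high DMSO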); conditions: MDA-MB-436 breast carcinoma growth inhibition, drug combinations, stronger effect = higher value
# [14] = UWB1.289_BRCA1 ovarian cancer growth, cell-based, BGB or cisplatin combinations (AID 1671459); conditions: UWB1.289 BRCA1 ovarian carcinoma, drug combinations, stronger effect = higher value
# [15] = drug combination toxicity in non-malignant astrocytes – cell-based, BGB or cisplatin IC20 combos, cytotoxicity control for chromothriptic childhood tumor combination screen (AID 1671460); conditions: Human astrocytes, viability inhibition, drug combinations, at 0.5 µM, stronger effect = higher value;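 further: cells exposed to compounds for 96 hours before viability readout; 0% = vehicle and 100% = killing control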
# [16] = BT084 cell growth, single and combined drugs, ICGC_MB145, cisplatin and BGB IC40 combos (AID 1671461); conditions: BT084 medulloblastoma cells, drug combinations, stronger effect = higher value;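 further: cells exposed to drugs for 96 hours; 0% = vehicle DMSO and 100% = high DMSO full killing control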
# [17] = RCMB18 cell growth, single agent and combined, cisplatin and BGB IC40 combos (AID 1671462); conditions: RCMB18 medulloblastoma cells, stronger effect = higher value;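 further: cells exposed to compound for four days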
# [18] = CRL1545 cell growth, single agent and combined, cisplatin and BGB IC20 combos (AID 1671464); conditions: CRL1545 osteosarcoma cells, stronger effect = higher value;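 further: cells exposed to compound for 96 hours before readout; 0% = vehicle DMSO and 100% = high DMSO killing control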
# [19] = growth inhibition of DIPG cells – cell-based, MIPE5.0 library, qHTS (AID 1347068; cut-off not given, nearly all actives have IC50 up to about 30 µM); conditions: SU-DIPG-XXV viability
# [20] = growth inhibition of DIPG cells – cell-based, MIPE4.0 library, CellTiter-Glo luminescence, qHTS (AID 1347066; cut-off not given, nearly all actives have AC50 up to about 30 µM;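 further: cells exposed to compound for 48 hours before readout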); conditions: SU-DIPG-VI viability, CellTiter-Glo ATP luminescence
# [21] = measured here: combination with BGB IC40, at 0.05 µM
# [22] = measured here: with BGB IC20 combination, at 0.5 µM
# [23] = measured here: with cisplatin IC20 combination, at 0.5 µM
# [24] = measured here: combination with cisplatin, at 0.5 µM
# [25] = measured here: combination with cisplatin, at 5 µM
compound,measurement,setting,value
CN[C@@H]1CN(c2ccc3c(=O)c(C(=O)O)cn(-c4nccs4)c3n2)C[C@H]1OC,AC50,[1],0.91 µM (active)
same,AC50,[2],5.74 µM (active)
same,AC50,[3],9.1 µM (active)
same,inhibition,"[4]; at 0.5 µM, stronger effect = higher value",-19.9% (inactive)
same,inhibition,"[4]; measured here: combination with BGB IC20, at 0.005 µM",-32.1%
same,inhibition,"[4]; measured here: combination with BGB IC40, at 0.005 µM",-41.7%
same,inhibition,[4]; [21],-39.5%
same,inhibition,"[4]; measured here: combination with cisplatin, at 0.5 µM, stronger effect = higher value",-37.3%
same,inhibition,"[4]; measured here: combination with cisplatin, at 5 µM, stronger effect = higher value",59.3%
same,inhibition,"[5]; BGB combo, at 5 µM",99.1%
same,inhibition,[5]; at 0.5 µM,57% (inactive)
same,inhibition,"[5]; cisplatin combo, at 5 µM",99.4%
same,inhibition,[5]; [22],48.4%
same,inhibition,[5]; [23],56.4%
same,inhibition,"[5]; single agent, at 5 µM",99.6%
same,inhibition,"[6]; BGB IC20 combo, at 0.005 µM",19.2%
same,inhibition,"[6]; BGB IC40 combo, at 0.005 µM",-11.4%
same,inhibition,"[6]; BGB IC40 combo, at 0.05 µM",100%
same,inhibition,[6]; at 0.5 µM,-34.8% (inactive)
same,inhibition,"[6]; cisplatin combo, at 0.05 µM",100%
same,inhibition,"[6]; cisplatin combo, at 0.5 µM",-31.3%
same,inhibition,"[6]; cisplatin combo, at 5 µM",-34.3%
same,inhibition,"[6]; measured here: 5 uM single agent, at 5 µM",-6.89%
same,inhibition,[7]; at 0.5 µM,3.38% (inactive)
same,inhibition,[7]; [21],4.5%
same,inhibition,[7]; [24],47.4%
same,inhibition,[7]; [25],92.8%
same,inhibition,[8]; at 0.5 µM,51.4% (inactive)
same,inhibition,"[8]; measured here: with BGB IC20, at 0.5 µM",49.9%
same,inhibition,"[8]; measured here: with BGB IC20, at 5 µM",99.2%
same,inhibition,"[8]; measured here: with cisplatin IC20, at 0.5 µM",42.9%
same,inhibition,"[8]; measured here: with cisplatin IC20, at 5 µM",99.3%
same,inhibition,"[8]; single agent, at 5 µM",99.2%
same,inhibition,[9]; at 0.5 µM,18.1% (inactive)
same,inhibition,"[9]; measured here: combination with BGB at IC20, at 0.5 µM",27.9%
same,inhibition,"[9]; measured here: combination with cisplatin at IC20, at 0.5 µM",-2.11%
same,inhibition,[10]; at 0.5 µM,72.5% (inactive)
same,inhibition,"[10]; measured here: combo with BGB at IC20, at 0.5 µM",63.8%
same,inhibition,"[10]; measured here: combo with cisplatin at IC20, at 0.5 µM",74.4%
same,inhibition,[11]; at 0.5 µM,14.7% (inactive)
same,inhibition,"[11]; measured here: inhibition with BGB combination, at 0.05 µM",-25.3%
same,inhibition,"[11]; measured here: inhibition with cisplatin combination, at 0.05 µM",-22.6%
same,inhibition,[12]; at 0.5 µM,-28.9% (inactive)
same,inhibition,[12]; [24],-26%
same,inhibition,[12]; [25],34.8%
same,inhibition,[13]; at 0.5 µM,25.6% (inactive)
same,inhibition,"[13]; measured here: BGB combination, at 0.5 µM",14%
same,inhibition,"[13]; measured here: BGB combination, at 5 µM",70.2%
same,inhibition,"[13]; measured here: cisplatin combination, at 0.5 µM",8.1%
same,inhibition,"[13]; measured here: cisplatin combination, at 5 µM",85.8%
same,inhibition,"[14]; BGB combination, concentration series, at 5 µM",94.6%
same,inhibition,[14]; at 0.5 µM,13.7% (inactive)
same,inhibition,"[14]; cisplatin combination, concentration series, at 5 µM",98.3%
same,inhibition,[15],33.4% (inactive)
same,inhibition,[15]; measured here: combo with BGB IC20,29%
same,inhibition,[15]; measured here: combo with cisplatin IC20,13.3%
same,inhibition,[16]; at 0.5 µM,-20% (inactive)
same,inhibition,"[16]; cisplatin combination, at 0.5 µM",-18.3%
same,inhibition,"[16]; cisplatin combination, at 5 µM",37.6%
same,inhibition,"[16]; measured here: BGB IC40 combination 0.05 uM, at 0.05 µM",-77.9%
same,inhibition,"[16]; single agent, at 5 µM",101%
same,inhibition,[17]; at 0.5 µM,-5.3% (inactive)
same,inhibition,"[17]; cisplatin combo, at 5 µM",84.6%
same,inhibition,"[17]; measured here: BGB IC40 combination, at 0.05 µM",-18.9%
same,inhibition,[17]; [24],32.1%
same,inhibition,"[17]; single agent, at 5 µM",87.5%
same,inhibition,[18]; at 0.5 µM,17.4% (inactive)
same,inhibition,[18]; [22],16.9%
same,inhibition,[18]; [23],16.4%
same,inhibition,"[18]; single agent, at 0.05 µM",9.09%
same,inhibition,"[18]; single agent, at 5 µM",99.7%
CCCOc1ccn2c(C(C)=O)cc(-c3ccccc3S(C)(=O)=O)c2c1,outcome,[1],inactive
same,outcome,[2],inactive
same,outcome,[19],inactive
NC(=O)[C@@H](CCC(F)(F)F)N(Cc1ccc(-c2ncon2)cc1F)S(=O)(=O)c1ccc(Cl)cc1,outcome,[1],inactive
same,outcome,[20],inactive
same,outcome,[3],inactive
